# Reference: PubChem BioAssay (NCATS)
# Records with an inconclusive call do not appear. A number with no mark means an inactive call. Active and inactive are the calls of the source. Calls follow the shape of the dose curve; as a rule, active = well fitted inhibition curve with a large enough effect; inconclusive = small, poorly fitted or top-dose-only effect; inactive = flat fitted curve, though single readings scatter.
# Test system: CRL-7250
# Assay: Cytotoxic Profiling of Annotated Libraries Using Quantitative High-Throughput Screening (AID 1296008); also: nearly all actives have a fitted effect of over 60% in size
# Conditions: Five cell lines viability, CellTiter-Glo ATP luminescence, 48-72 h; max response: stronger effect = lower value
# In short: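 Cells exposed to compounds for 48 or 72 hr at 37 degrees Celsius. Viability read as ATP-coupled luminescence with CellTiter-Glo after 10 min at room temperature.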
# % is scaled to controls: 0 for no effect and ±100 for the full control effect; potency is read from the fitted curve at half-maximal effect.
SMILES,Potency,outcome,max response [%]
CC(=O)O[C@H]1CC(C)(C)CC2[C@@]13[C@H](O)C[C@]1(C)[C@@]2(CCC2[C@@]4(C)CC[C@H](O[C@@H]5OC[C@H](O[C@@H]6O[C@H](CO)[C@@H](O)[C@H](O)[C@H]6O[C@@H]6OC[C@@H](O)[C@H](O)[C@H]6O)[C@H](O)[C@H]5O[C@@H]5O[C@H](CO)[C@@H](O)[C@H](O)[C@H]5O)C(C)(C)C4CC[C@]21C)O[C@@H]3O (stereo not given in full),2460 nM (active),,
CCN1CCN(Cc2ccc(NC(=O)c3ccc(C)c(NC(=O)c4cncc(-c5cccs5)c4)c3)cc2C(F)(F)F)CC1,461 nM (active),,
COC1CC(O[C@H]2CC[C@@]3(C)C(=CC[C@]4(O)C3[C@H](OC(C)=O)[C@@H](OC(=O)c3ccccc3)[C@]3(C)[C@@H](C(C)=O)CC[C@@]34O)C2)OC(C)C1OC1CC(OC)C(OC2CC(OC)C(OC3OC(C)C(OC4OC(CO)C(O)C(O)C4O)C(OC)C3O)C(C)O2)C(C)O1 (stereo not given in full),,inactive,
O=C(O)c1ccc(CN2CCC(CN[C@@H]3C[C@H]3c3ccccc3)CC2)cc1,,,-10.5
C=CC(C)(C)C12C=C(OC)C(=O)N3C(C(C)C)C(=O)NC31N(OC)c1ccccc12 (stereo not given),,,1.83
CC1(C)CCC2(C(=O)OC3OCC(O)C(O)C3O)CCC3(C)C(=CCC4C5(C)CC(O)C(OC6OC(COC7OCC(O)C(O)C7O)C(O)C(O)C6O)C(C)(C)C5CCC43C)C2C1 (stereo not given),,,1.81
CC1(C)CC2=C3C=CC4C5(C)CCC(O)C(C)(C)C5CCC4(C)C3(C)CCC2(C)C(O)C1 (stereo not given),,,-3.63
Cc1[nH]c2ccccc2c1CCNC(=O)c1ccccc1F,,,-5.45
COc1cc(O)c([C@@H](CC(=O)N2CC(C)CC(C)C2)c2ccc3c(c2)OCO3)c(OC)c1 (stereo not given in full),,,-6.18
Cc1ccc(C)c(OCCn2cc(C(=O)O)c3ccccc32)c1,,,-3.65
COC1CC(OC2CCC3(C)C(=CCC4C3C(OC(C)=O)C(OC(=O)/C=C/c3ccccc3)C3(C)C(C(C)O)CCC43O)C2)OC(C)C1OC1CC(OC)C(OC2OC(C)C(OC3OC(CO)C(O)C(O)C3O)C(OC)C2O)C(C)O1 (stereo not given),,,2.68
O=C(OCC1=CC(O)C2C=CO[C@@H](O[C@@H]3O[C@H](CO)[C@@H](O)[C@H](O)[C@H]3O)C12)c1ccccc1 (stereo not given in full),,,-3.02
C[C@@H]1O[C@@H](O[C@H]2[C@H](O)[C@@H](O[C@@H]3O[C@H](CO)[C@@H](O)[C@H](O[C@@H]4O[C@H](CO)[C@@H](O)[C@H](O)[C@H]4O)[C@H]3O)[C@H](O[C@H]3CC[C@@]4(C)C(=CC[C@@H]5C4CC[C@@]4(C)C5C[C@@H]5OC6(CC[C@@](C)(CO[C@@H]7O[C@H](CO)[C@@H](O)[C@H](O)[C@H]7O)O6)[C@@H](C)[C@@H]54)C3)O[C@@H]2CO)[C@H](O)[C@H](O)[C@H]1OC1OC(CO)C(O)C(O)C1O (stereo not given in full),,,-6.48
CC1=CC(=O)C(=C(C)C)CC2C1CCC2(C)O (stereo not given),,,-11.2
C=C1C(=O)O[C@H]2[C@H]1CC/C(C)=C/CC[C@@]1(C)O[C@@H]21,,,-15.8
C[C@H]1CC(=O)Nc2cccc(-c3cnn(C(C)(C)C)c3)c2N1,,,-2.99
O=C(/C=C\c1ccc(O)cc1)N[C@@H](Cc1ccc(O)cc1)C(=O)O,,,-7.69
C[C@@H]1O[C@@H](O[C@@H]2CO[C@@H](O[C@H]3CC[C@@]4(C)C(CC[C@]5(C)C4CC=C4[C@@H]6CC(C)(C)CC[C@]6(C(=O)O[C@@H]6O[C@H](CO)[C@@H](O)[C@H](O)[C@H]6O)CC[C@]45C)[C@]3(C)CO)[C@H](O)[C@H]2O[C@@H]2O[C@H](CO)[C@@H](O)[C@H](O)[C@H]2O)[C@H](O)[C@H](O)[C@H]1O (stereo not given in full),,,-2.09
CCCCCCOc1cc2c(cc1N(C)c1ncc(C(=O)O)cn1)C(C)(C)CCC2(C)C,,,4.99
CN[C@H](CC(C)C)C(=O)N[C@H]1C(=O)N[C@@H](CC(N)=O)C(=O)N[C@H]2C(=O)N[C@H]3C(=O)N[C@H](C(=O)N[C@H](C(=O)O)c4cc(O)cc(O)c4-c4cc3ccc4O)[C@H](O[C@H]3C[C@](C)(N)[C@@H](O)[C@H](C)O3)c3ccc(c(Cl)c3)Oc3cc2cc(c3O[C@@H]2O[C@H](CO)[C@@H](O)[C@H](O)[C@H]2O[C@H]2C[C@](C)(NCc3ccc(-c4ccc(Cl)cc4)cc3)[C@@H](O)[C@H](C)O2)Oc2ccc(cc2Cl)[C@H]1O,,,0.406

SMILES,Potency,outcome,max response [%]
CC/C=C\CC1C(=O)C=CC1(CCCCCCCC(=O)O)OC(C)=O (stereo not given),,,-0.322
C=C1C[C@@]23CCC4[C@@](C)(CCC[C@@]4(C)C(=O)OC)C2CC[C@@H]1C3 (stereo not given in full),,inactive,
CC1(O)CC(O)C2(O)C=COC(O[C@@H]3O[C@H](CO)[C@@H](O)[C@H](O)[C@H]3O)C12 (stereo not given in full),,,-2.75
C/C(=C\CCC(C)CCO)C(=O)O[C@@H]1[C@@H](O)[C@H](OC2OC=C(C(=O)O)C3CCC(C)(O)C23)O[C@H](CO)[C@H]1O (stereo not given in full),,inactive,
CC(C)S(=O)(=O)NC[C@H](C)c1ccc(NC(=O)c2cc(F)cc(F)c2)cc1,,inactive,
CC(=O)OC1C[C@]2(C)C(O)CC(C)=C[C@H](OC(=O)c3ccc(O)cc3)C2[C@]1(O)C(C)C (stereo not given in full),,,1.7
CCC(COC)n1nnc2c(Nc3ccc(OC)cc3C)nc(C)cc21 (stereo not given),,inactive,
CC1CCC2(OC1)OC1CC3C4CC=C5CC(O)CC(O[C@@H]6OC[C@@H](O)[C@H](O)[C@H]6O)C5(C)C4CCC3(C)C1(O)C2C (stereo not given in full),,inactive,
CC(C)c1cccc2c(-c3ccccc3)cc(-c3ccc(-c4ccc(C(=O)O)cc4)[nH]3)nc12,,,-17.4
CN(C)c1ccc2c(c1)OC(N)=C(C#N)C2c1cccc(C(F)(F)F)c1 (stereo not given),1640 nM (active),,
OCC1OC(Oc2cc(O)cc(/C=C/c3ccc(O)cc3)c2)C(O)C(O)C1O (stereo not given),,,-6.35
OCCc1ccc(O[C@@H]2O[C@H](CO)[C@@H](O)[C@H](O)[C@H]2O)cc1,,,2.72
COC(=O)C1=C2Nc3ccccc3C23CCN2CCCC(C(C)O)(C1)C23 (stereo not given),,inactive,
Cc1cccc(-c2[nH]c(Cc3cccc(C(N)=O)c3)nc2-c2ccc3nccnc3c2)n1,,,4.2
C/C=C(/COC(=O)/C(C)=C/C)C(=O)OC(CC)c1ccc(OC)c(OC)c1 (stereo not given),,,3.89
Cc1cc(=O)oc2c(C=O)c(O)ccc12,,,0.427
O=C(CC(c1ccccc1)c1ccccc1)N1CCN(C(c2ccccc2)c2ccccc2)CC1,,,-24.4
CCCCc1nc2cc(/C=C/C(=O)NO)ccc2n1CCN(CC)CC,5800 nM (active),,
CC1(C)CC[C@]2(C(=O)O[C@@H]3O[C@H](CO)[C@@H](O)[C@H](O)[C@H]3O)CC[C@]3(C)C(=CCC4[C@@]5(C)C[C@@H](O)[C@H](O)C(C)(C)C5CC[C@]43C)C2[C@@H]1O (stereo not given in full),,,0.543
Cc1cnc(Nc2ccc(F)cc2Cl)nc1-c1c[nH]c(C(=O)NC(CO)c2cccc(Cl)c2)c1 (stereo not given),,,-0.447
